Screening data from PubChem BioAssay.
TWEAK-Fn14 inh: blocks TWEAK-Fn14 interaction in a reporter cell assay; TWEAK-stimulated Fn14 reporter cells, luciferase luminescence, 8 h; inhibition, % at 10 µM; actives 2% (n = 360,000); AID 1159606; in the data active = inhibition above about 50%
HSP90 refold inh: HSP90 refolding inhibition in rabbit reticulocyte lysate; luciferase refolding luminescence, 3 h; inhibition, % at 5.6 µM; actives 0.91% (n = 290,000);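 active = inhibition above the screen-wide mean plus 3 SD, computed separately per campaign, cut at about 16% in these data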;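 also: 0% = DMSO wells and 100% = 60 µM geldanamycin wells; inhibitors lower the luminescence because luciferase stays unfolded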
LGR2 antag: blocks bursicon-induced cAMP signaling via Drosophila LGR2; HEK293 LGR2, CRE-luciferase, bursicon-stimulated, 4 h; inhibition, % at 9.99 µM; actives 0.35% (n = 380,000); AID 720647;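 active = drop in luminescence signal, shown as inhibition above about 50% in the replicate tests, limit read from the data, passing the limit was not always enough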;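 also: agonist challenge used bursicon conditioned medium at about half maximal strength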
TROY signal inh: inhibitors of TROY-dependent NF-kB signaling | Q293 LMP1-TROYcd NF-kB luciferase reporter, 4 h | inhibition, % at 10 µM | actives 0.98% (n = 360,000);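 active = compounds whose plate-normalised and pattern-corrected inhibition of the luciferase reporter signal at the single screening dose is 50% or more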
HSP90 confirm: HSP90 inhibition, confirmation assay; actives 64% (n = 2,300); rabbit reticulocyte lysate, luciferase refolding luminescence, 3 h; inhibition, % at 5.9 µM; AID 1846; shares compounds with HSP90 refold inh; in the data active = inhibition above about 18%;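 also: 0% = vehicle wells and 100% = reference inhibitor wells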
luciferase ctr: blocks native firefly luciferase in HSP90 counter-screen; purified native firefly luciferase, luminescence; AID 1847; shares compounds with HSP90 refold inh; inhibition, % at 5.9 µM; actives 48% (n = 2,300);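 active = inhibition above the mean inhibition of all tested sample wells plus 3 SD, cut at about 10% in these data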;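 also: 0% = DMSO with luciferase and 100% = wells lacking luciferase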
Target sequence (P08659 whole entry, looked up): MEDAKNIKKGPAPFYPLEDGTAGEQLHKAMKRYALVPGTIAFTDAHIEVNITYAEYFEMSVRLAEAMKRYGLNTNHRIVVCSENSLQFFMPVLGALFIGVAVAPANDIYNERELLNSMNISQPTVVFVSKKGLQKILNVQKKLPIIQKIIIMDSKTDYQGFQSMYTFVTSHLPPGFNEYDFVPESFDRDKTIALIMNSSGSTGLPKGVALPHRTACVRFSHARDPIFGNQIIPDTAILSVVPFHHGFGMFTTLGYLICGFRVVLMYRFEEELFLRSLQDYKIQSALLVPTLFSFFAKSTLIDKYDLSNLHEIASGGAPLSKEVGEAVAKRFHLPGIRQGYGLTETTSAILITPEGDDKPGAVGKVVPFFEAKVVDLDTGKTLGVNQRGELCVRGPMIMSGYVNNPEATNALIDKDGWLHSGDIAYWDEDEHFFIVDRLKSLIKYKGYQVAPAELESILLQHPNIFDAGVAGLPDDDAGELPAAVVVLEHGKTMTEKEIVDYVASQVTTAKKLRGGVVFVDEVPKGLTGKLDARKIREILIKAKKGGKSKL
Starred values were filed as active, the others as inactive; nt = no result shown. Sampled rows, rich in hits. Any-hit rate of the full collection: about 2.2%.

SMILES	TWEAK-Fn14 inh	HSP90 refold inh	LGR2 antag	TROY signal inh	HSP90 confirm	luciferase ctr
COc1ccc(S(=O)(=O)N(C)C[C@@H]2Oc3ccc(NC(=O)Nc4ccc(F)cc4)cc3CC(=O)N([C@@H](C)CO)C[C@H]2C)cc1	nt	nt	11	nt	nt	nt
O=C1CCCc2nc3c(cc21)C(O)Oc1c-3ccc2ccccc12 (stereo not given)	30	31*	-51	6	38*	-21
Cc1ccc2nc(NC(=O)COC(=O)c3ccncc3)sc2c1	-5	1	-34	-30	nt	nt
COCCNC(=O)C1CCC(Cn2c(=S)[nH]c3ccccc3c2=O)CC1 (stereo not given)	-14	0	nt	-12	nt	nt
CC(=O)NC(c1ccccc1)c1cc(Cl)c2cccnc2c1O (stereo not given)	12	18*	8	10	15	-2
Cc1[nH]n(-c2ccccc2)c(=O)c1C(c1cccc([N+](=O)[O-])c1O)c1c(C)[nH]n(-c2ccccc2)c1=O	0	24*	2	22	-10	-4
O=C(Nc1ccc(CN2CCOCC2)cc1)c1ccc(-c2ccc(Cl)cc2Cl)o1	30	4	6	35	nt	nt
Nn1cc(-c2ccccc2)nc1SCC(=O)NCCc1ccccc1	-5	-3	11	-17	nt	nt
CC(=O)c1cc(-c2ccccc2)n(CCC(=O)NC2CCCCC2)c1C	0	27*	-16	23	1	-4
COc1ccc(C(=O)NCCn2cc(SCC(N)=O)c3ccccc32)cc1	51*	74*	3	63*	9	-9
CCCc1nn(C)c(C(=O)Nc2cccc(Cl)c2)c1Cl	78*	26*	-5	70*	35*	36*
CC(=O)Nc1ccc(N2CCOCC2)c(S(=O)(=O)Nc2ccccc2Cl)c1	16	nt	9	-11	nt	nt
CN1CCN(C(=O)Nc2cccc3ccccc23)CC1	32	1	2	30	nt	nt
C[C@H]1CN([C@@H](C)CO)C(=O)c2cccc(NS(C)(=O)=O)c2O[C@@H]1CN(C)CC1CC1	nt	nt	-13	nt	nt	nt
CN=c1scc(C)n1/N=C/c1ccc(O)c(O)c1O	21	-2	nt	-48	nt	nt
CCC(=O)N(C)C[C@H]1Oc2ncc(/C=C/c3ccccc3)cc2C(=O)N([C@@H](C)CO)C[C@H]1C	nt	nt	14	nt	nt	nt
c1ccc(Nc2ncnc3sccc23)cc1	-6	-4	9	-20	nt	nt
O=C1N/C(=C/c2cccn2-c2ccccc2)C(=O)N1Cc1ccc(F)cc1	1	7	29	0	nt	nt
Cc1ccc(NC2=CC(=O)C(=O)c3ccccc32)cc1	16	14	nt	-18	nt	nt
Cc1cc(C(=O)Cn2nnc3ccccc3c2=O)c(C)n1Cc1cccs1	-9	35*	nt	-9	53*	45*
COc1ccc(/C=C/C(=O)OC2CCCCC2CN(C)C)cc1 (stereo not given)	6	21*	19	7	1	-4
O=C(Nc1ccc(NC(=O)c2ccccc2F)cn1)c1ccco1	53*	28*	35	23	52*	36*
Nc1ccc(-c2nc3ccc(C(=O)O)cc3s2)cc1	97*	100*	102*	21	101*	92*
O=S(=O)(Cc1ccccc1)N(O)c1ccccc1	5	88*	0	11	92*	0
COc1ccc(N2C(=O)c3ccccc3NC23CCCC3)cc1	13	19*	-6	-7	2	-6
SMILES	TWEAK-Fn14 inh	HSP90 refold inh	LGR2 antag	TROY signal inh	HSP90 confirm	luciferase ctr
C/C(=C\C(=O)c1ccccc1)NNc1nc2ccccc2s1	-3	37*	nt	47	-5	-11
COc1ccc(CN(C)C[C@H]2Oc3ccc(NC(=O)Nc4ccc(C(F)(F)F)cc4)cc3C(=O)N([C@H](C)CO)C[C@H]2C)cc1	nt	nt	-3	nt	nt	nt
Cn1c(=O)[nH]c(=O)c2c1nc(N1CCCCC1)n2C/C=N/Nc1ccc(C(=O)O)cc1	17	41*	11	18	29*	36*
c1ccc(-c2nc(-c3nccc4ccccc34)oc2-c2ccccc2)cc1	73*	23*	60*	60*	28*	35*
CSc1ccc(/C=N/Nc2cccc(C(=O)O)c2)cc1	-61	25*	nt	-28	86*	84*
O=C(NCC[C@H]1CC[C@@H](NC(=O)C2CCC2)[C@@H](CO)O1)c1cnccn1	nt	nt	-1	nt	nt	nt
Cc1ccccc1S(=O)(=O)N(C)C[C@@H]1OCc2ccccc2-c2ccccc2C(=O)N([C@@H](C)CO)C[C@@H]1C	nt	nt	16	nt	nt	nt
CC1Cc2cc(/C(O)=C3/C(=O)C(=O)N(CC4CCCO4)C3c3ccco3)ccc2O1 (stereo not given)	44	22*	nt	42	8	12*
COCCNC(=S)NNc1cccc(C(=O)O)c1	-9	18*	11	-47	9	7
CNc1nnc(-c2ccc(N(C)C)cc2)s1	62*	20*	nt	16	47*	37*
COc1ccc(OC)c(/C(C)=N/Nc2ccc(C(=O)O)cc2)c1	15	36*	-9	34	25*	33*
Cc1ccccc1-c1cc2c(nn1)-c1ccccc1C2=O	46	74*	nt	85*	7	0
COCC#Cc1ccc2c(c1)O[C@H](CN(C)CC1CCOCC1)[C@@H](C)CN([C@@H](C)CO)S2(=O)=O	nt	nt	-20	nt	nt	nt
CC=Cc1ccc2n(c1=O)C[C@@H]1[C@@H](CO)[C@H](C(=O)NCC3CC3)[C@H]2N1Cc1ccccc1OC (mixture of isomers)	nt	nt	-11	nt	nt	nt
Cc1nc(NC(=O)c2ccccc2)sc1-c1csc(Nc2ccc(Cl)cc2Cl)n1	nt	45*	nt	nt	35*	-13
O=C(Nc1ncc(Cc2cccc([N+](=O)[O-])c2)s1)c1ccco1	-25	2	-45	-36	nt	nt
O=C(C[C@@H]1C[C@H]2c3cc(NC(=O)NC4CCCC4)ccc3O[C@H]2[C@@H](CO)O1)NCc1ccccn1	nt	nt	-8	nt	nt	nt
COc1ccc(-c2csc(NC(=O)CSc3nc4ccccc4c(=O)[nH]3)n2)cc1	-37	0	-9	41	nt	nt
CC1(C(=O)N2CCN(Cc3ccccc3Cl)CC2)CC1(Cl)Cl (stereo not given)	-10	19*	-33	-44	-6	-16
Cc1ccc(C2/C(=C(/O)c3cnn(-c4ccccc4)c3C)C(=O)C(=O)N2CCN2CCOCC2)o1 (stereo not given)	18	21*	nt	-11	16	5
C[C@H](CO)N1C[C@H](C)[C@H](CN(C)S(=O)(=O)c2cn(C)cn2)Oc2c(NC(=O)NC3CCCCC3)cccc2C1=O	nt	nt	17	nt	nt	nt
O=C(/C=C/c1cccs1)Nc1nc(-c2ccccc2)cs1	41	3	nt	32	nt	nt
O=C(C[C@H]1C=C[C@H](NC(=O)C2CC2)[C@@H](CO)O1)NCc1ccncc1	nt	nt	5	nt	nt	nt
CCOc1ccc(C(=O)Nc2nnc(SCC(=O)NCC3CCCO3)s2)cc1 (stereo not given)	69*	36*	78*	36	61*	44*
CN(C)S(=O)(=O)c1ccc(NC(=O)c2ccncc2)cc1	-3	42*	nt	-2	-4	-8
CN(C)CC(=O)N1CC2(C1)[C@H](c1ccccc1)[C@@H](CO)N2S(=O)(=O)c1ccccc1	nt	nt	2	nt	nt	nt
Cc1cccc(/C=N/NC(=O)c2cc(Br)ccc2OCc2ccccc2)n1	-11	2	0	13	nt	nt
